What all share (type): functional
Assay [1] addresses Solute carrier family 2, facilitated glucose transporter member 1 (Homo sapiens) (UniProt P11166). The experiment in a line: ST_JUDE_LEISH: Cytotoxicity at 2uM final concentration against transgenic Leishmania Mexicana promastigotes LmGLUT1 that are glucose transport deficient and complemented with the human glucose transporter GLUT1. Activity is measured by DNA content using SYBR green in vitro.

Assay [2] addresses Hexose transporter 1 (Plasmodium falciparum) (UniProt O97467). As to the kind of experiment: ST_JUDE_LEISH: Cytotoxicity at 2uM final concentration against transgenic Leishmania Mexicana promastigotes LmPfHT that are glucose transport deficient and complemented with the Plasmodium falciparum hexose transporter. Activity is measured by DNA content using SYBR green in vitro.
For assay [3], the target named is Glucose transporter (Leishmania mexicana) (UniProt O61059). As to the kind of experiment: ST_JUDE_LEISH: Cytotoxicity at 2uM final concentration against transgenic Leishmania Mexicana promastigotes LmGT2 that are glucose transport deficient and complemented with the L. Mexicana glucose transporter 2. Activity is measured by DNA content using SYBR green in vitro.

The values that follow come from ChEMBL document CHEMBL3433997, “St. Jude Leishmania screening dataset” (2016).

Solute carrier family 2, facilitated glucose transporter member 1 (Homo sapiens), sequence (P11166 whole entry): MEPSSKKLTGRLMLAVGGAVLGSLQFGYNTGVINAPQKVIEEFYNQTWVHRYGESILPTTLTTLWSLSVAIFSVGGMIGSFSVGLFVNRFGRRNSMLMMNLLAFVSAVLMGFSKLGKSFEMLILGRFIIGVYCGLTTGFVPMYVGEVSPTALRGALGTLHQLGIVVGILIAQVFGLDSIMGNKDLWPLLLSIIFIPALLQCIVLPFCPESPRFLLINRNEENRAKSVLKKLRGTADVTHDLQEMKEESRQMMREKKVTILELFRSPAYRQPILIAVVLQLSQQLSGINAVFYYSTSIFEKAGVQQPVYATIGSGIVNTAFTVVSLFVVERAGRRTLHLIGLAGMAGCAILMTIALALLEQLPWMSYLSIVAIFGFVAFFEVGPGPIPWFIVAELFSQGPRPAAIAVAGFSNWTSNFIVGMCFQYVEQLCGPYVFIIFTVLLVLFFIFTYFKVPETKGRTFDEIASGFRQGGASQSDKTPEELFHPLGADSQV

A word on the inhibition: it is the change of the read-out against control, counted positive when it falls. Consider `CCCC1(NC[C@@H](O)[C@H](Cc2ccccc2)NC(=O)c2cc(NCC)cc(N3CCCCS3(=O)=O)c2)CC1`, for which the inhibition was 1.58% in assay [1], 1.33% in assay [2] and -0.73% in assay [3].
In the same order, the values of `Cc1cc(N2CC=CCC2)nc(NC(=N)Nc2ccc(Cl)cc2)n1` are 6.87%, 7.74% and 6.89%.
As to `COc1cccc(-c2cccc(NC(=O)C3CCN(Cc4ccc(O)cc4)CC3)c2)c1`, the figures for the inhibition in assay [1], in assay [2] and in assay [3] were 0.86%, 0.59% and -5.2%, respectively.
Consider `COc1ccc2nccc(N3CCC(CCNCc4cc5c(cn4)OCCO5)CC3)c2c1`, for which the figures for the inhibition in assay [1], in assay [2] and in assay [3] were 7.15%, 8% and 4.48%, respectively.
On to `Cc1cccc2nc(-c3cccc(-c4ccc(NC(=O)c5cnccc5C(F)(F)F)cc4)c3)[nH]c12`, for which the figures for the inhibition in assay [1], in assay [2] and in assay [3] were 1.18%, -0.42% and 3.44%, respectively.
For `COc1ccc2nccc([C@@H](O)CN3CCC(NCC(O)Cc4ccccc4)CC3)c2c1` (some centres not stated), the results for the inhibition in assay [1], in assay [2] and in assay [3] were -0.38%, -3.2% and 1.51%, respectively.
For the compound `CCCCNCc1ccc(-c2nc(CN(C(=O)Nc3cc([N+](=O)[O-])ccc3F)C3Cc4ccccc4C3)cs2)cc1`, the values for the inhibition in assay [1], in assay [2] and in assay [3] were 6.86%, 8.03% and 4.78%, respectively.
Turning to `O=C(/C=C/c1ccc(Cl)c(Cl)c1)NCCCCCN1CCN(C(=O)Nc2ccc(Cl)c(C(F)(F)F)c2)CC1`, the figures for the inhibition in assay [1], in assay [2] and in assay [3] were 2.17%, 0.61% and -1.28%, respectively.
For the compound `CCOC(=O)c1cn(CC)c2cc(OCc3ccccc3)ccc2c1=O`, the inhibition in assay [1] amounted to 0.45%; in assay [2], 0.36%; in assay [3] it was 4.59%.
Consider `CCOC(=O)c1c(NC(=O)c2ccccc2)sc2c(O)c(CN(CC)CC)ccc12`, for which the inhibition in assay [1] stood at 12%; in assay [2], 5.42%; in assay [3], 2.36%.
For the compound `FC(F)(F)c1ccc2[nH]c(-c3ccc(-c4ccc(CN5CCN(c6cnccn6)CC5)cc4)s3)nc2c1`, the figures for the inhibition in assay [1], in assay [2] and in assay [3] were 2.24%, 1.86% and -2.19%, respectively.
Take `CCCN(CCC)C(=O)c1cc(C(=O)N[C@@H](Cc2ccccc2)[C@H](O)CNCc2cccc(OC)c2)cc(N2CCCCS2(=O)=O)c1`: the inhibition was 4.58% in assay [1], 5.76% in assay [2] and 5.14% in assay [3].
Take `COc1ccc(Nc2nccc(NCCNC(=O)c3cc4ccccc4s3)n2)cc1`: the inhibition was 5.11% in assay [1], 3.59% in assay [2] and -0.64% in assay [3].
For `Cc1ccc(/C=C/C(=O)NC2CCC(N3CCC(c4ccccc4C)CC3)CC2)cc1F` (configuration not stated), the inhibition in assay [1] was found to be 15.1%; in assay [2] it was 17.5%; in assay [3] it was 13.7%.
Regarding `COC(=O)c1cccc(CN(CCC(O)(C(F)(F)F)C(F)(F)F)C(=O)CC2CCCC2)c1`, the inhibition in assay [1] amounted to 3.39%; in assay [2], 1.44%; in assay [3], 1.91%.
`COc1cccc2cc(C(=O)N[C@@H](CC(C)C)C(=O)N[C@H](/C=N/NC(=O)c3ccccc3)Cc3c[nH]cn3)oc12`: the figures for the inhibition in assay [1], in assay [2] and in assay [3] were 2.75%, 0.99% and 3.92%, respectively.
In the same order, the values of `CCN(CC)CCOc1ccc(C(O)(C#CC(O)(c2ccc(OCCN(CC)CC)cc2)c2ccc([N+](=O)[O-])cc2)c2ccc([N+](=O)[O-])cc2)cc1` (configuration not stated) are 61%, 32.7% and 4.31%.
In the case of `CCCCC(=O)Nc1cc(=O)[nH]c2nc(-c3ccc(Cl)cc3)nn12`, the inhibition in assay [1] is -1.02%; in assay [2], 3.54%; in assay [3], -0.39%.
With `FC(F)(F)c1ccc2[nH]c(-c3ccc(-c4cccc(CNCC5CCCO5)c4)s3)nc2c1` (configuration not stated), the figures for the inhibition in assay [1], in assay [2] and in assay [3] were 0.73%, 2.27% and 2.21%, respectively.
Consider `CCN(CC)CCN(Cc1ccc(-c2ccc(C(F)(F)F)cc2)nc1)C(=O)Cn1cc(Cc2cnn(C)c2)c(=O)n2nc(-c3ccccc3)cc12`, for which the results for the inhibition in assay [1], in assay [2] and in assay [3] were 2.39%, 3.48% and 0.44%, respectively.
In the same order, the values of `O=C(/C=C/c1ccc(Cl)c(Cl)c1)NC1CCC(CN2CCC(c3nc4ccccc4n3CCCO)CC2)CC1` (configuration not stated) are 0.86%, 1.32% and 1.75%.
In the same order, the values of `COc1ccc(Br)cc1/C=C/C(=O)Nc1cccc(C2CCCN(C)C2)c1` (configuration not stated) are 6.13%, 5.55% and 7.45%.
In the same order, the values of `O=C(Nc1cccc(C2=NCCCN2)c1)Nc1cccc(C2=NCCCN2)c1` are 2.31%, 1.94% and 0.46%.
Take `CCNc1cc(C(=O)N[C@@H](Cc2ccccc2)[C@H](O)CNC2CCC(C(C)(C)C)CC2)cc(N2CCCC2=O)c1` (some centres not stated): the inhibition in assay [1] was 0.78%; in assay [2] it was 1.1%; in assay [3] it was -2.55%.
The like results for `O=C(NCc1ccc(F)cc1)c1cnc(N2CCN(c3ccncc3)CC2)c(Cl)c1` were, in that order, 22.7%, 11.6% and 5.45%.
As for `O=C(/C=C/c1ccc(Cl)c(Cl)c1)N1CCC(CN2CCC(c3c[nH]c4ncccc34)CC2)CC1`, the inhibition in assay [1] worked out at 4.3%; in assay [2] it was 3.52%; in assay [3], 2.38%.
On to `Cc1cc(N[C@@H](Cc2ccccc2)C(=O)NCc2cccs2)nc(NCC2CCCCC2)n1`, for which the inhibition in assay [1] is 3.33%; in assay [2] it was 2.71%; in assay [3], -0.41%.
In the same order, the values of `Cc1cccc2nc(-c3ccc(-c4cccc(CNCCNC(=O)c5ccnn5C)c4)cc3)[nH]c12` are 0.53%, 1.5% and -3.68%.
Regarding `CC(C)(C)c1ccc(CNC(=O)/C=C/c2ccc(CNC3CCNCC3)cc2)cc1`, the inhibition in assay [1] was -1.23%; in assay [2], -1.07%; in assay [3], -1.84%.
For the compound `Cc1ccccc1C1CCN(C2CCC(NC(=O)/C=C/c3cccc(F)c3)CC2)CC1` (configuration not stated), the values for the inhibition in assay [1], in assay [2] and in assay [3] were 6.96%, 8.22% and 7.51%, respectively.
As for `CC(CN1CCN(CC(c2ccc(F)cc2)N2CCN(C)CC2)CC1)C(=O)c1ccc(O)cc1` (configuration not stated), the figures for the inhibition in assay [1], in assay [2] and in assay [3] were 2.71%, 2.35% and 2.04%, respectively.
The like results for `COc1ccc2nccc([C@@H](O)CN3CCC(NC(=O)c4ccc(Oc5ccccc5)cc4)CC3)c2c1` were, in that order, 3.02%, 8.83% and 1.34%.
In the same order, the values of `O=C(Nc1ccc(CCN2CCC(c3nc(COCC(F)(F)F)c(-c4ccccc4)o3)CC2)cc1)c1ccc(F)cc1` are 2.62%, 2.23% and -0.66%.
`COc1ccc2ncc(F)c(CCN3CC[C@H](NC(=O)c4ccc5c(n4)NC(=O)CS5)[C@H](O)C3)c2n1`: the inhibition in assay [1] was 10.7%; in assay [2], 9.73%; in assay [3], 1.48%.
